Experimental data: the supplement of paper PMC12297408
Structures can show the parent of a compound that is named as a salt. Unmarked numbers belong to inactive results.

System: Plasmodium falciparum NF54/iGP1_RE9H ulg8 stage V gametocytes
Assay: gametocyte viability (luciferase signal relative to DMSO control) (% of DMSO control); higher = less gametocytocidal activity, active = 50 or less
Settings: exposure time: 72 h
How it was run: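 Stage V gametocytes of the NF54/iGP1_RE9Hulg8 line (day 12; ~2.5% gametocytemia, 3% hematocrit), in medium containing 0.5% Albumax II, were dispensed into 96-well plates with compounds spotted in nanolitre volumes from 10 mM DMSO stocks, for final concentrations of 10 µM or 1 µM in a single well each. After 72 h at 37 °C, 90 µl from each well was combined with 10 µl D-luciferin (30 mg/ml), and luminescence was measured on an IVIS Lumina II. Viability was expressed against the mean of the DMSO vehicle wells on the same plate.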

SMILES	gametocyte viability (concentration: 1 µM)	gametocyte viability (concentration: 10 µM)
Cc1c(CN2CCN(C(=O)[C@H](C)O)CC2)sc2c(N3CCOCC3)nc(-c3cnc(N)nc3)nc12	106	109
C#Cc1cccc(Nc2ncnc3cc(OCCOC)c(OCCOC)cc23)c1 [Erlotinib HCl]	86.2	82.4
CC1CNCCN1S(=O)(=O)c1cccc2cnccc12 (stereo not given)	97.5	97.9
O=c1cc(-c2cccc3c2Sc2ccccc2S3)oc(N2CCOCC2)c1	110	107
c1ccc2c(-c3cnn4cc(-c5ccc(N6CCNCC6)cc5)cnc34)ccnc2c1	106	73.3
Nc1ncnc2c1c(-c1cnc3[nH]ccc3c1)nn2C1CCCC1	101	116
COc1cc2c(N3CCN(C(=O)Nc4ccc(OC(C)C)cc4)CC3)ncnc2cc1OCCCN1CCCCC1 [Tandutinib (MLN518)]	98.8	91.8
C=CC(=O)Nc1cccc(Sc2nc(Nc3ccc(N4CCN(C)CC4)cc3)ncc2Cl)c1	87.2	72.7
CC(C)(C)c1cc(C=C(C#N)C(N)=S)cc(C(C)(C)C)c1O	103	102
CO[C@H]1C[C@@H]2CC[C@@H](C)[C@@](O)(O2)C(=O)C(=O)N2CCCC[C@H]2C(=O)O[C@H]([C@H](C)C[C@@H]2CC[C@@H](OCCO)[C@H](OC)C2)CC(=O)[C@H](C)/C=C(\C)[C@@H](O)[C@@H](OC)C(=O)[C@H](C)C[C@H](C)/C=C/C=C/C=C/1C [Everolimus (RAD001)]	91	94.2
